Compounds with a hit are over-represented: about 12% of the library has one in this group of screens.
CHX counter: counter-screen for Shiga toxin inhibitors: cycloheximide protein synthesis inhibition; cell reporter, cycloheximide protein synthesis inhibition counterscreen; max response, %; 12% of 300,000 active; in the data active = max response mostly above about 13%, no sharp cut-off; inactive = mostly below about 14%; note: read at 38.3 µM for the half of the compounds with a filed dose; 0% is about no effect
SARS PLpro yeast: blocks SARS-CoV papain-like protease in a yeast assay; S. cerevisiae expressing SARS-CoV PLpro, growth rescue; Potency, µM (highest dose often 32.9 µM), for inactives: at the top dose activity, positive = growth rescue, most hits filed as activators; 0.19% of 330,000 active; note: potency is the fitted concentration of half-maximal effect; 0% is about no effect; nearly all actives have a fitted effect of over 55% in size
NS1 function inh: influenza NS1 inhibition; Potency, µM (series often up to 46.1 µM), without a hit: at the top dose activity, positive = more growth; 0.4% of 270,000 active; AID 2326; note: potency is the fitted concentration of half-maximal effect; actives are rising curves; nearly all actives have a fitted effect of over 50% in size
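Read-out: OD600 growth recovery of NS1-expressing budding yeast. Cells grown overnight at 30C in -URA glucose medium, washed, resuspended and diluted 1:100 in 2% galactose assay medium, pH 6.0. Same strain lacking NS1 served as positive control.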
Shiga toxin inh: Shiga toxin inhibition | inhibition, % at 38.7 µM | Vero cells, Shiga toxin protein synthesis inhibition reporter | 9.2% of 290,000 active; in the data active = inhibition mostly above about 28%, no sharp cut-off; inactive = mostly below about 43%; note: 0% is about no effect
The depositor's hits bear a star; ? = inconclusive; . = no result given. Unless noted, calls come from the whole dose curve.

SMILES	CHX counter	SARS PLpro yeast	NS1 function inh	Shiga toxin inh
O=C(NCC1CCCN(C(=O)c2cscn2)C1)c1ccccc1Cl (centres undefined)	25*	5%	5%	30*
O=C(O)c1ccc(N/N=C/c2cccc3nccnc23)cc1	27*	0%	7%	45*
Cc1cc(O)c(C2=Nc3ccccc3SC(c3ccc(Cl)cc3)C2)c(=O)o1 (centres undefined)	48*	-8%	4%	34*
CCOC(=O)c1cc(C)n(-c2ccccc2)c1C	50*	1%	-5%	52*
CCCCNC(=O)c1cc2ccccc2s1	38*	-5%	.	71*
COc1ccc(CC2SC(N)=NC2=O)cc1 (centres undefined)	1	4%	15%	.
COc1ccc(-c2coc3cc(O[C@@H]4O[C@H](CO)[C@@H](O)[C@H](O)[C@H]4O)ccc3c2=O)cc1	.	-14%	.	.
O=[N+]([O-])c1cc(/C=N/O)ccc1Oc1cccc(Cl)c1	17	-3%	-32%	1
COc1ccc2c(C)c(Cl)c(=O)oc2c1	-2	1%	-1%	2
O=C(N/N=C/c1cccc(Cl)c1)c1c(O)c2c([nH]c1=O)CCCC2	18*	2%	6%	47
CCOc1ccc(-c2nnc(N(CC)C(=O)C3CCC3)s2)cc1	28*	-18%	-42%	53*
CC(/C=N/n1c(-c2ccco2)n[nH]c1=S)=C\c1ccco1	-1	-7%	-6%	12
CCn1c(COc2ccccc2C)nnc1SCC(=O)OC	-3	-1%	-8%	7
O=C(NCC(c1ccc(F)cc1)N1CCOCC1)c1ccc([N+](=O)[O-])o1 (centres undefined)	.	2%	.	.
Oc1ccccc1C1C=C(c2ccc3c(c2)OCO3)NC(c2c(F)cccc2Cl)N1 (centres undefined)	46*	.	.	97*
Cn1cc(/C=N\NC(=O)c2cccs2)c2ccccc21	49*	1%	.	63*
COc1cccc(C(=O)N2CCN(Cc3ccccc3Br)CC2)c1	-2	3%	-26%	-8
FC(F)(F)c1nnc2c(Sc3ccccn3)nc3ccccc3n12	23*	0%	-12%	111*
CCCSc1nc(C)c(C(C)=O)cc1C#N	-5	3%	-109%	-11
Nc1nc(CCl)nc(Nc2ccc3ccccc3c2)n1	74*	-1%	2%	90*
Cc1cc(OCCCn2cnc3ccccc3c2=O)ccc1[N+](=O)[O-]	-3	-10%	-11%	-7
CCN(CC)CC(O)Cn1c(-c2cccc(Cl)c2)nc2cc(C)c(C)cc21 (centres undefined)	24*	0%	-6%	45*
CC(=O)Nc1ccc(OC(=O)c2ccco2)cc1	3	8%	-12%	10
COC(=O)c1ccccc1NC(=O)C1CC(=O)N(c2ccc(C)c(C)c2)C1 (centres undefined)	3	3%	-24%	-8
CC(=O)OCC(NC(=O)C(CCCCNC(=O)OCc1ccccc1)NC(=O)OC(C)(C)C)C1OC(n2ccc(=O)[nH]c2=O)C(OC(C)=O)C1OC(C)=O (centres undefined)	-3	.	.	-9
SMILES	CHX counter	SARS PLpro yeast	NS1 function inh	Shiga toxin inh
Cc1cccn2c(CN(C)CCC3CCCCO3)c(C(=O)N3CCCCC3)nc12 (centres undefined)	0	9%	-1%	-3
O=C(Cc1ccccc1)Nc1ccc(NC(=O)Cc2ccccc2)c(Cl)c1	-2	3%	5%	-4
CN(C)CCN(C(=O)c1ccco1)c1nc2cc3c(cc2s1)OCCO3	38*	-3%	10%	41
O=c1cnn(-c2ccccc2)c(-c2ccccc2)c1	23*	-3%	-11%	62*
C/C(CC(=O)Nc1ccc2c(c1)OCO2)=N\NC(=O)c1ccccc1N	59*	0%	6%	101*
CCCCCCOc1ccc(CN2CCN(CCO)CC2)cc1	38*	-13%	-23%	61*
O=C(N/N=C/c1ccccc1F)c1cccc2ccccc12	21	1%	-2%	40*
CCOc1ccc(N2C=Nc3ccc(OCC)cc3C2)cc1	14*	2%	-3%	48*
COc1ccc(N2CCN(S(=O)(=O)c3c(C)n(C)c(=O)n(C)c3=O)CC2)cc1	0	4%	15%	-33
Cc1cc(C)c(S(=O)(=O)N2CCOC2CNC(=O)C(=O)NCCN2CCOCC2)c(C)c1 (centres undefined)	-2	5%	-4%	-1
CCOc1ccc(NC(=O)CN(C)C(=O)Cc2ccsc2)cc1OCC	.	-1%	.	.
Cc1ccc2oc(C(=O)NCCC3CCCCO3)c(C)c2c1 (centres undefined)	26*	-3%	-38%	63*
COc1ccc(S(=O)(=O)N2CCC3(CC2)CC(=O)c2ccccc2O3)cc1OC	.	-4%	.	.
CN(C)/C=N/C(=S)Nc1ccccc1Cl	39*	-1%	-7%	49*
CCOc1ccc(-c2cc(CCCC(=O)NCCc3ccccc3)no2)cc1	8	6%	5%	52
Cc1cc(C(=O)COc2ccc3ccc(=O)oc3c2)c(C)n1Cc1cccs1	20*	5%	10%	12
COc1ccccc1-[n+]1c(C)cc(/C=C2\Sc3ccccc3N2C)cc1C	32*	-23%	-117%	24
CCCc1cc(C(=O)Nc2ccc(CC)cc2)no1	54*	-14%	-23%	73*
c1ccc(-c2noc(CC3CCCCC3)n2)cc1	31*	0%	7%	48*
CC(=O)NC1=NN(C(C)=O)C(c2cccc([N+](=O)[O-])c2)S1 (centres undefined)	-1	-1%	0%	-11
O=C(CCCCCN1C(=O)CCC1=O)Nc1ccc2c(c1)OCO2	9	-4%	1%	17
COc1ccc2cc(C(=O)/C=C/c3cc(OC)c(O)c(OC)c3)ccc2c1	16	-1%	16%	39
C/C(=N\Nc1ccc([N+](=O)[O-])cc1)c1ccc(N)cc1	34*	-81%	-43%	68*
COc1ccc(C2N(c3ccccc3)CCN2c2ccccc2)cc1O	26*	-2%	-6%	59*
Cc1ccc(-c2c(C)sc3nc(CN4CCN(CC(=O)NC5CC5)CC4)[nH]c(=O)c23)cc1	.	-4%	.	.
SMILES	CHX counter	SARS PLpro yeast	NS1 function inh	Shiga toxin inh
Cc1cc(C(=O)CN2C(=O)NC3(CCCCC3C)C2=O)c(C)n1Cc1cccs1 (centres undefined)	101*	-18%	3%	75*
COc1ccccc1C/C(N)=N/OC(=O)c1ccco1	19*	-1%	-3%	56*
CC(=O)c1cccc(NC(=O)c2ccc(-c3ccccc3[N+](=O)[O-])o2)c1	70*	3%	19%	51*
O=C(COc1ccc2ccccc2c1)N1CCN(Cc2c[nH]c3ccccc23)CC1	17*	0%	?	19
Cc1ccc2cc(/C=N/NC(=O)[C@H]3C[C@@H]3c3ccccc3)c(Cl)nc2c1	16*	-12%	15%	10
Cc1sccc1/C=N/NC(=O)c1cccc2ccccc12	9	16%	-1%	-29
O=[N+]([O-])c1ccc(O)c(/C=N/Nc2ccccn2)c1	22*	?	-28%	29
Cc1ccc(NC(=O)c2ccc(NCc3ccco3)c([N+](=O)[O-])c2)cc1Cl	8	7%	-2%	-12
c1ccc2c[n+](Cc3ccnc4ccccc34)ccc2c1	.	.	0%	.
COCCCNC(=O)CC1C[C@H](C(=O)N2CCOCC2)[C@@]2(C)c3[nH]c4ccc(OC)cc4c3CCN2C1=O (some centres undefined)	.	-10%	.	.
CSc1nc(-c2ccccc2)nn1C(=O)c1ccc(Cl)cc1	17*	-17%	-43%	14
COC(=O)c1ccc2c(=O)[nH]c(CSc3nc(C)cs3)nc2c1	28*	1%	.	67*
